In PubChem BioAssay (NCI) one finds growth inhibition data, which are given here for nine compounds.

Each structure is given as a SMILES string. About 79,000 compounds went through this panel and 15% of them were active in at least one assay; those are over-represented in the sample as a whole. Values without a mark were called inactive. Active and inactive are the calls of the source. Rule as the data show it: active = growth inhibition above about 70%; inactive = the rest.

A short description of assay [1]: NCI Yeast Anticancer Drug Screen. Data for the rad50 strain (AID 155).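 Also: 0% = growth of vehicle-only cultures of the same strain.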 The following applies: S. cerevisiae rad50 strain growth inhibition, active compounds read high. In outline: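 Readout: growth inhibition relative to vehicle-treated cultures. Compound exposure was carried out in a genetically defined yeast strain deficient in DNA damage repair.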
Assay [2] is described as follows: NCI Yeast Anticancer Drug Screen. Data for the mec2-1 strain (AID 157). The settings on record: S. cerevisiae mec2-1 strain, active compounds read high. In outline:
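mec2-1 yeast strain, carrying an alteration in DNA damage repair or cell cycle control, was exposed to compounds; growth inhibition was measured relative to vehicle-treated controls.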

Assay [3] in a line: NCI Yeast Anticancer Drug Screen. Data for the sgs1 mgt1 strain (AID 161).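 Also: 0% = growth of cultures given vehicle only.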 The following applies: S. cerevisiae sgs1 mgt1 strain, active compounds read high. Summed up: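 Percent growth inhibition was derived by comparing compound-exposed mutant yeast with vehicle-exposed cultures. The strain carries alterations in DNA damage repair.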
Assay [4] is described as follows: NCI Yeast Anticancer Drug Screen. Data for the cln2 rad14 strain (AID 165).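 Also: 0% = growth equal to vehicle treated cultures.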 The settings on record: S. cerevisiae cln2 rad14 strain, active compounds read high. In outline:
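Yeast carrying cln2 and rad14 alterations (cell cycle control and DNA damage repair) were exposed to compounds. Growth inhibition was measured against vehicle-treated controls.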

Assay [5] is described as follows: NCI Yeast Anticancer Drug Screen. Data for the bub3 strain (AID 167). The following applies: S. cerevisiae bub3 mutant strain, active compounds read high. In outline:
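Readout: yeast growth inhibition, expressed relative to vehicle-only wells. The test organism is a mutant strain from a panel with lesions in DNA repair or checkpoint genes.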

The nature of assay [6]: NCI Yeast Anticancer Drug Screen. Data for the mlh1 rad18 strain (AID 175). The settings on record: S. cerevisiae mlh1 rad18 strain growth inhibition, active compounds read high. In outline: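 Growth inhibition of the yeast strain was measured after compound exposure and expressed relative to vehicle-treated controls. The strain carries defined defects in DNA damage repair.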
Where [7] appears, read: at 5.0 µM (retest, dose inferred, filed as 0.5).
[8] abbreviates: at 50.0 µM (retest, dose inferred, filed as 5.0).

Take `CC(=O)c1cc2c(cc1O)C(C)(C)CCC2(C)C`: the growth inhibition was 3% in assay [1] (setting [7]); 3% in assay [1] (setting [8]); 97.8% (active) in assay [1] (at 50.0 µM); 1% in assay [2] (setting [7]); 0% in assay [2] (setting [8]); 98.7% (active) in assay [2] (at 50.0 µM). The growth inhibition was 2% in assay [3] (setting [7]); 1% in assay [3] (setting [8]); 47.7% in assay [3] (at 50.0 µM); 0% in assay [4] (setting [7]); 0% in assay [4] (setting [8]); 95.6% (active) in assay [4] (at 50.0 µM). The growth inhibition in assay [5] (setting [7]) is 3%; in assay [5] (setting [8]), 7%; in assay [5] (at 50.0 µM), 95% (active); in assay [6] (setting [7]), -2%; in assay [6] (setting [8]), -5%; in assay [6] (at 50.0 µM), 98.8% (active).

Take `COC(=O)[CH2][Sn]([CH2]C(=O)OC)([c]1ccccc1)[c]1ccccc1`: the growth inhibition was 80% (active) in assay [1] (setting [7]); 97% (active) in assay [1] (setting [8]); 88.3% (active) in assay [1] (at 50.0 µM); 79% (active) in assay [2] (setting [7]); 99% (active) in assay [2] (setting [8]); 88.5% (active) in assay [2] (at 50.0 µM). Further, the growth inhibition was 77% (active) in assay [3] (setting [7]); 99% (active) in assay [3] (setting [8]); 86.9% (active) in assay [3] (at 50.0 µM); 52% in assay [4] (setting [7]); 99% (active) in assay [4] (setting [8]); 86.7% (active) in assay [4] (at 50.0 µM). In addition, the growth inhibition in assay [5] (setting [7]) was 82% (active); in assay [5] (setting [8]), 99% (active); in assay [5] (at 50.0 µM), 84.4% (active); in assay [6] (setting [7]), 86% (active); in assay [6] (setting [8]), 97% (active); in assay [6] (at 50.0 µM), 92% (active).

`O=C1C(C(Nc2ccccc2)c2ccccc2)=C([O-])c2ccccc21.O=C1C(C(Nc2ccccc2)c2ccccc2)=C([O-])c2ccccc21.[Co+2]` (configuration not stated): the growth inhibition in assay [1] (setting [7]) is 66%; in assay [1] (setting [8]), 61%; in assay [1] (at 50.0 µM), 73.7% (active); in assay [2] (setting [7]) it was 42%; in assay [2] (setting [8]) it was 62%; in assay [2] (at 50.0 µM), 55.6%. The growth inhibition in assay [3] (setting [7]) is 42%; in assay [3] (setting [8]) it was 51%; in assay [3] (at 50.0 µM), 73% (active); in assay [4] (setting [7]) it was 41%; in assay [4] (setting [8]) it was 40%; in assay [4] (at 50.0 µM), 35%. Further, the growth inhibition in assay [5] (setting [7]) is 56%; in assay [5] (setting [8]), 54%; in assay [5] (at 50.0 µM), 77.4% (active); in assay [6] (setting [7]) it was 45%; in assay [6] (setting [8]) it was 64%; in assay [6] (at 50.0 µM), 65.5%.

For `CC(C)C12C=C3CCC4C(C)(C(=O)O)CCCC4(C)C3(CC1)OO2` (configuration not stated), the growth inhibition in assay [1] (setting [7]) is 13%; in assay [1] (setting [8]) it was 90% (active); in assay [1] (at 50.0 µM) it was 93.7% (active); in assay [2] (setting [7]) it was -1%; in assay [2] (setting [8]) it was 95% (active); in assay [2] (at 50.0 µM) it was 95% (active). Further, the growth inhibition in assay [3] (setting [7]) is 7%; in assay [3] (setting [8]), 90% (active); in assay [3] (at 50.0 µM), 97.6% (active); in assay [4] (setting [7]), -6%; in assay [4] (setting [8]), 94% (active); in assay [4] (at 50.0 µM), 86.4% (active). The growth inhibition was -8% in assay [5] (setting [7]); 91% (active) in assay [5] (setting [8]); 96.4% (active) in assay [5] (at 50.0 µM); 1% in assay [6] (setting [7]); 95% (active) in assay [6] (setting [8]); 96.9% (active) in assay [6] (at 50.0 µM).

With `NCCNCCN1CC1`, the growth inhibition in assay [1] (setting [7]) was -2%; in assay [1] (setting [8]) it was 0%; in assay [1] (at 50.0 µM) it was 64.9%; in assay [2] (setting [7]), 1%; in assay [2] (setting [8]), 1%; in assay [2] (at 50.0 µM) it was 0.35%. Further, the growth inhibition was 1% in assay [3] (setting [7]); -1% in assay [3] (setting [8]); 39.9% in assay [3] (at 50.0 µM); -2% in assay [4] (setting [7]); -3% in assay [4] (setting [8]); 19.1% in assay [4] (at 50.0 µM). The growth inhibition in assay [5] (setting [7]) was -1%; in assay [5] (setting [8]), -6%; in assay [5] (at 50.0 µM), 33%; in assay [6] (setting [7]), -1%; in assay [6] (setting [8]), -1%; in assay [6] (at 50.0 µM), 40%.

As to `[O-][n+]1onc2c1-c1nonc1CC2`, the growth inhibition is 21% in assay [1] (setting [7]); 9% in assay [1] (setting [8]); -33.5% in assay [1] (at 50.0 µM); -16% in assay [2] (setting [7]); -6% in assay [2] (setting [8]); 5.65% in assay [2] (at 50.0 µM). For the same compound, the growth inhibition in assay [3] (setting [7]) is 4%; in assay [3] (setting [8]), 22%; in assay [3] (at 50.0 µM), -10.3%; in assay [4] (setting [7]) it was 8%; in assay [4] (setting [8]), 21%; in assay [4] (at 50.0 µM) it was 16%. Further, the growth inhibition in assay [5] (setting [7]) is 6%; in assay [5] (setting [8]), 19%; in assay [5] (at 50.0 µM), -3.95%; in assay [6] (setting [7]), -2%; in assay [6] (setting [8]) it was 11%; in assay [6] (at 50.0 µM) it was 1.15%.

With `Cl[C](Cl)(Cl)[Hg][C](Cl)(Cl)Cl`, the growth inhibition in assay [1] (setting [7]) is 80% (active); in assay [1] (setting [8]), 96% (active); in assay [1] (at 50.0 µM), 89.8% (active); in assay [2] (setting [7]) it was 90% (active); in assay [2] (setting [8]) it was 94% (active); in assay [2] (at 50.0 µM), 92.7% (active). Further, the growth inhibition is 100% (active) in assay [3] (setting [7]); 100% (active) in assay [3] (setting [8]); 92.8% (active) in assay [3] (at 50.0 µM); 99% (active) in assay [4] (setting [7]); 99% (active) in assay [4] (setting [8]); 91.5% (active) in assay [4] (at 50.0 µM). The growth inhibition in assay [5] (setting [7]) was 100% (active); in assay [5] (setting [8]), 97% (active); in assay [5] (at 50.0 µM), 91.3% (active); in assay [6] (setting [7]), 78% (active); in assay [6] (setting [8]) it was 95% (active); in assay [6] (at 50.0 µM), 90.2% (active).

With `CCN(CC)C(=S)[S-].CCN(CC)C(=S)[S-].O=C(O)CC([S-])C(=O)O.[Fe+3]` (configuration not stated), the growth inhibition in assay [1] (setting [7]) was 4%; in assay [1] (setting [8]), 98% (active); in assay [1] (at 50.0 µM) it was 61.8%; in assay [2] (setting [7]), 9%; in assay [2] (setting [8]), 99% (active); in assay [2] (at 50.0 µM), 55.8%. Besides, the growth inhibition in assay [3] (setting [7]) was 35%; in assay [3] (setting [8]) it was 99% (active); in assay [3] (at 50.0 µM), 76.8% (active); in assay [4] (setting [7]) it was 30%; in assay [4] (setting [8]), 98% (active); in assay [4] (at 50.0 µM), 43.8%. For the same compound, the growth inhibition in assay [5] (setting [7]) is -1%; in assay [5] (setting [8]), 98% (active); in assay [5] (at 50.0 µM) it was 45.7%; in assay [6] (setting [7]), 38%; in assay [6] (setting [8]) it was 98% (active); in assay [6] (at 50.0 µM), 87.2% (active).

Turning to `c1ccc(N=c2snc(-c3ccccc3)s2)cc1`, the growth inhibition in assay [1] (setting [7]) is 2%; in assay [1] (setting [8]), 2%; in assay [1] (at 50.0 µM), 91.1% (active); in assay [2] (setting [7]), -3%; in assay [2] (setting [8]) it was -2%; in assay [2] (at 50.0 µM) it was 46.8%. Moreover, the growth inhibition was 4% in assay [3] (setting [7]); 3% in assay [3] (setting [8]); 73.5% (active) in assay [3] (at 50.0 µM); 3% in assay [4] (setting [7]); -2% in assay [4] (setting [8]); 6.4% in assay [4] (at 50.0 µM). Moreover, the growth inhibition in assay [5] (setting [7]) is -4%; in assay [5] (setting [8]), 2%; in assay [5] (at 50.0 µM), 82.5% (active); in assay [6] (setting [7]) it was 5%; in assay [6] (setting [8]), 6%; in assay [6] (at 50.0 µM), 80.2% (active).
